# Assay results: a collection of fitness landscapes (doi:10.1126/science.1257360)
# Over roughly 140,000 sequences, “enrichment ratio after two sorts for PhoP signalling” has its median near 0; the highest 2% begin near 11. What follows is part of a selection rich in the highest values, with near analogues and random picks from the rest.
# B1: PhoQ; a variant is named by its letters at X, in order, P23837 (parent)
# chain: MKKLLRLFFPLSLRVRFLLATAAVVLVLSLAYGMVALIGYSVSFDKTTFRLLRGESNLFYTLAKWENNKLHVELPENIDKQSPTMTLIYDENGQLLWAQRDVPWLMKMIQPDWLKSNGFHEIEADVNDTSLLLSGDHSIQQQLQEVREDDDDAEMTHSVAVNVYPATSRMPKLTIVVVDTIPVELKSSYMVWSWFIYVLSANLLLVIPLLWVAAWWSLRPIEALAKEVRELEEHNRELLNPATTRELTSLVRNLNRLLKSERERYDKYRTTLTDLTHSLKTPLXXLQXXLRSLRSEKMSVSDAEPVMLEQISRISQQIGYYLHRASMRGGTLLSRELHPVAPLLDNLTSALNKVYQRKGVNISLDISPEISFVGEQNDFVEVMGNVLDNACKYCLEFVEISARQTDEHLYIVVEDDGPGIPLSKREVIFDRGQRVDTLRPGQGVGLAVAREITEQYEGKIVAGESMLGGARMEVIFGRQHSAPKDE
# Variants of: B1
# Assay: enrichment ratio after two sorts for PhoP signalling (ratio (wild type AVST 3.29)); higher = more functional
# Conditions: with PhoP (E. coli)
row,Variant,enrichment ratio
1,STMN,2.85
2,AIMN,5.77
3,AQKN,≤ 0.25
4,AQMN,38.4
5,SQMN,25.3
6,SPMN,≤ 0.25
7,YRVY,≤ 0.25
8,YKWQ,≤ 0.25
9,AELM,2.01
10,AEEA,≤ 0.25
11,AEEN,≤ 0.25
12,AEYN,≤ 0.25
13,AELD,11.4
14,AEQN,21.7
15,AELF,16.2
16,APLF,≤ 0.25
17,AEGD,0.253
18,AILD,≤ 0.25
19,AQQV,≤ 0.25
20,AEQV,12.7
21,MEFK,1.13
22,WLKT,≤ 0.25
23,LQAS,≤ 0.25
24,AEWI,≤ 0.25
25,AEFA,0.58

row,Variant,enrichment ratio
1,AELY,9.13
2,AEFP,≤ 0.25
3,AELW,11.4
4,AHLW,≤ 0.25
5,AEPA,≤ 0.25
6,AILW,≤ 0.25
7,AELK,11.5
8,AELA,18.7
9,AELS,10.7
10,AEFS,19
11,SDLA,1.18
12,VFRG,≤ 0.25
13,LTPC,≤ 0.25
14,YIFI,≤ 0.25
15,AIGN,6.31
16,AELN,12.5
17,AELV,24.4
18,AEDK,≤ 0.25
19,AELI,30.6
20,AELP,≤ 0.25
21,AEGN,12.2
22,AEWN,≤ 0.25
23,AECN,6.19
24,AHGN,≤ 0.25
25,AEHK,≤ 0.25

row,Variant,enrichment ratio
1,AVWD,≤ 0.25
2,EYSC,≤ 0.25
3,PPHG,≤ 0.25
4,ISCM,2.52
5,EMGW,≤ 0.25
6,YGNI,≤ 0.25
7,VDAC,≤ 0.25
8,QMES,≤ 0.25
9,CLVG,≤ 0.25
10,FPHK,≤ 0.25
11,WEIR,≤ 0.25
12,QELH,≤ 0.25
13,AENI,≤ 0.25
14,AEYR,≤ 0.25
15,AELL,12.1
16,MELH,6.92
17,AELH,11.9
18,AENS,16
19,GSMR,≤ 0.25
20,VMYM,≤ 0.25
21,VVSV,≤ 0.25
22,RPHF,≤ 0.25
23,SIAI,11.6
24,TIAI,11.7
25,WIAI,≤ 0.25

row,Variant,enrichment ratio
1,TIYY,≤ 0.25
2,SIYY,≤ 0.25
3,KYAI,≤ 0.25
4,AKAI,5.1
5,AIAI,12.7
6,KMAI,≤ 0.25
7,TIAT,10.2
8,AMAI,14.3
9,NMAI,≤ 0.25
10,VKNM,≤ 0.25
11,NFFL,≤ 0.25
12,GWNK,≤ 0.25
13,RLRM,≤ 0.25
14,RGTH,≤ 0.25
15,YTEG,≤ 0.25
16,YVMY,≤ 0.25
17,DNCH,≤ 0.25
18,GTCF,1.25
19,MCSA,≤ 0.25
20,FSEL,≤ 0.25
21,ANAI,30.1
22,GNAI,7.21
23,ANCS,2.95
24,EQHH,≤ 0.25
25,QPLL,≤ 0.25

row,Variant,enrichment ratio
1,QFLL,≤ 0.25
2,MSLL,13.3
3,FCLL,10.7
4,FSLL,13.5
5,YSLL,11.4
6,NRLL,≤ 0.25
7,TSLL,14
8,NSLL,3.55
9,MSLT,4.06
10,KSLL,≤ 0.25
11,FQLL,5.35
12,TRIL,5.95
13,WDTG,≤ 0.25
14,RKRR,≤ 0.25
15,VQAF,≤ 0.25
16,TDFE,≤ 0.25
17,NRKC,≤ 0.25
18,KMVF,≤ 0.25
19,SYLL,0.392
20,SSLL,19.9
21,SILL,1.4
22,STGV,13.4
23,YTGV,≤ 0.25
24,QEGV,≤ 0.25
25,TMHV,0.946

row,Variant,enrichment ratio
1,SEGV,11.7
2,SRGV,≤ 0.25
3,KYGV,≤ 0.25
4,KCGV,≤ 0.25
5,TMGV,12.1
6,FHNP,≤ 0.25
7,WDYS,≤ 0.25
8,LVGT,≤ 0.25
9,RDTF,≤ 0.25
10,VQAH,≤ 0.25
11,PCAG,≤ 0.25
12,LCRQ,≤ 0.25
13,YPYC,≤ 0.25
14,THQH,23.5
15,TLKH,≤ 0.25
16,SHQH,≤ 0.25
17,NHQH,≤ 0.25
18,KSQH,≤ 0.25
19,TLQH,21.1
20,RRNN,≤ 0.25
21,TVNT,8.93
22,AHNM,5.49
23,NMYM,≤ 0.25
24,TQPV,≤ 0.25
25,MGNT,≤ 0.25

row,Variant,enrichment ratio
1,MGAQ,18.9
2,MGWN,18.9
3,MGDN,≤ 0.25
4,MKAQ,≤ 0.25
5,MGKR,≤ 0.25
6,MGNL,≤ 0.25
7,MGAT,18.8
8,MGLT,5.67
9,TGAN,2.47
10,QRAQ,≤ 0.25
11,MGAN,12.6
12,REVQ,≤ 0.25
13,RQWC,≤ 0.25
14,SLFD,≤ 0.25
15,VERW,≤ 0.25
16,LTMP,≤ 0.25
17,VRTD,≤ 0.25
18,TDMT,10.8
19,QVFF,≤ 0.25
20,MIFN,11
21,MGAI,16.1
22,MGAG,1.81
23,YTFN,≤ 0.25
24,TGFN,≤ 0.25
25,MTFN,16.9

row,Variant,enrichment ratio
1,MGFN,11.6
2,MGCS,6.13
3,MKFN,≤ 0.25
4,QLDR,≤ 0.25
5,GINV,≤ 0.25
6,SIAD,7.06
7,YITI,≤ 0.25
8,YTPA,≤ 0.25
9,PENS,≤ 0.25
10,SNDM,≤ 0.25
11,YEES,≤ 0.25
12,YECH,6.45
13,YECQ,30.7
14,YECV,22.8
15,YEQP,≤ 0.25
16,FTCV,0.528
17,YECC,56.2
18,YECS,14.8
19,YECK,≤ 0.25
20,FTCC,≤ 0.25
21,FTCQ,7.15
22,YECI,0.32
